Growth data for 8 compounds are collected here from PubChem BioAssay (NCI).

Each structure is given as a SMILES string. The panel holds about 83,000 compounds, 20% with a hit somewhere; the sample as a whole holds those more often.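 Single-dose data. Exposure time 48 hours. Values below 10 considered active.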 Unmarked numbers belong to inactive results. Calls of active or inactive are those of the source.

Among the test systems are HCT-15 colon; HT29 colon; SNB-75 CNS; SNB-19 CNS; U251 CNS; PC-3 prostate; SK-MEL-5 melanoma; UACC-62 melanoma; LOX IMVI melanoma; SK-MEL-28 melanoma; SK-MEL-2 melanoma; EKVX NSCLC; SN12C renal; UO-31 renal; TK-10 renal; ACHN renal; CAKI-1 renal; A498 renal; CCRF-CEM leukemia; MOLT-4 leukemia.
What all share (assay): NCI-60 one-dose screen, 48 h (100 = growth as untreated, 0 = no growth, -100 = all killed)
Holding throughout (conditions): 10 µM unless noted

With `CCCCNC1=C(OCC)C(=O)c2ccccc2C1=O`, the growth in the assay with HCT-15 colon was 94.3%; in the assay on HT29 colon, 123%; with SNB-75 CNS, 96.1%; in the assay on SNB-19 CNS, 100%; in the assay on U251 CNS it was 99.7%; in the assay with PC-3 prostate it was 94.4%. Besides, the growth with SK-MEL-5 melanoma was 91.9%; in the assay with UACC-62 melanoma, 97.5%; with LOX IMVI melanoma, 68.8%; with SK-MEL-28 melanoma it was 114%; in the assay on SK-MEL-2 melanoma it was 104%; in the assay with EKVX NSCLC it was 104%. In addition, the growth was 97.2% with SN12C renal; 91.5% with UO-31 renal; 145% with TK-10 renal; 105% in the assay on ACHN renal; 110% in the assay on CAKI-1 renal; 37.4% in the assay on A498 renal. The growth in the assay on CCRF-CEM leukemia was 100%; in the assay on MOLT-4 leukemia, 108%.
Consider `CN(CCC#N)c1ccc(/C=C2\NC(=O)NC2=O)cc1`, for which the growth is 104% in the assay with HCT-15 colon; 82.4% with HT29 colon; 102% with SNB-75 CNS; 102% with SNB-19 CNS; 112% with U251 CNS; 94.8% in the assay on PC-3 prostate. The growth in the assay with SK-MEL-5 melanoma was 102%; in the assay with UACC-62 melanoma, 91.1%; with LOX IMVI melanoma, 87.9%; with SK-MEL-28 melanoma, 109%; in the assay on SK-MEL-2 melanoma, 100%; in the assay with EKVX NSCLC, 79.3%. The growth was 98.6% in the assay on SN12C renal; 84.4% with UO-31 renal; 93.5% with TK-10 renal; 97.9% in the assay on ACHN renal; 82.8% in the assay with CAKI-1 renal; 89.3% in the assay with A498 renal. Besides, the growth with CCRF-CEM leukemia was 107%.
For the compound `Cc1c(Cl)cccc1C(=O)Nc1nc2c(s1)CN(C(=O)Nc1cccc(C(F)(F)F)c1)CC2`, the growth with HCT-15 colon is 11.8%; in the assay on HT29 colon it was 1.39% (active); in the assay on SNB-75 CNS, 6.15% (active); in the assay on SNB-19 CNS it was 36.7%; in the assay on U251 CNS it was 22.2%; with PC-3 prostate, 6.43% (active). The growth in the assay on SK-MEL-5 melanoma is 2.35% (active); with UACC-62 melanoma, 27.8%; with LOX IMVI melanoma it was 18.9%; with SK-MEL-28 melanoma, 44.4%; in the assay on SK-MEL-2 melanoma, 37.4%; with EKVX NSCLC, 46%. Besides, the growth with SN12C renal was 26%; in the assay on UO-31 renal it was 27.8%; in the assay with TK-10 renal, 50.9%; in the assay with ACHN renal, 18.3%; in the assay on CAKI-1 renal, 15.9%; with A498 renal, -10.2% (active). The growth in the assay on CCRF-CEM leukemia is 16.7%; in the assay with MOLT-4 leukemia it was 15.9%.
As to `COc1ccccc1NC(=O)c1ccc(/C=C/C(=O)c2nccn2C)cc1`, the growth in the assay on HCT-15 colon is -30.3% (active); with HT29 colon, -52.6% (active); in the assay with SNB-75 CNS, -3.01% (active); in the assay with SNB-19 CNS, -84.3% (active); in the assay on U251 CNS, -74.6% (active); in the assay with PC-3 prostate, -49.4% (active). Moreover, the growth with SK-MEL-5 melanoma is -97.1% (active); in the assay on UACC-62 melanoma, -60.6% (active); with LOX IMVI melanoma, -82.5% (active); with SK-MEL-28 melanoma, -45.9% (active); with SK-MEL-2 melanoma, -27.4% (active); in the assay with EKVX NSCLC it was -12.2% (active). Besides, the growth in the assay with SN12C renal was -80.4% (active); in the assay on UO-31 renal it was -94.5% (active); in the assay with TK-10 renal, -45.6% (active); with ACHN renal, -100% (active); in the assay with CAKI-1 renal, -38.7% (active); in the assay with A498 renal, -39.8% (active). The growth in the assay on CCRF-CEM leukemia is -11.6% (active).
As to `Cn1cc(-c2nonc2-c2c[nH]c3ccccc23)c2ccccc21`, the growth was 16.6% in the assay on HCT-15 colon; 5.85% (active) in the assay with HT29 colon; -18.2% (active) with SNB-75 CNS; 12.8% in the assay with SNB-19 CNS; 12.4% in the assay with U251 CNS; 20.7% in the assay on PC-3 prostate. Further, the growth in the assay with SK-MEL-5 melanoma was 21.2%; with UACC-62 melanoma it was 8.21% (active); with LOX IMVI melanoma, 23.5%; in the assay on SK-MEL-28 melanoma, 41.6%; in the assay on SK-MEL-2 melanoma, 51.2%; with EKVX NSCLC, 26%. In addition, the growth with SN12C renal was 23.4%; in the assay on UO-31 renal, 15.6%; in the assay on TK-10 renal, 47.7%; in the assay with ACHN renal, 31.1%; in the assay on CAKI-1 renal it was 20.4%; with A498 renal, -13.4% (active). In addition, the growth is 7.68% (active) in the assay with CCRF-CEM leukemia and 8.23% (active) in the assay on MOLT-4 leukemia.
As for `COc1ccc(C(c2cc(OC)c(OC)c(OC)c2)N2CCN(Cc3ccccc3)CC2)cc1` (stereo unspecified), the growth in the assay with HCT-15 colon was 47.6%; with HT29 colon, 28.3%; with SNB-75 CNS it was 92.4%; in the assay with SNB-19 CNS, 70%; in the assay with U251 CNS, 62.8%; in the assay on PC-3 prostate, 59.3%. In addition, the growth is 52.6% in the assay with SK-MEL-5 melanoma; 49.4% with UACC-62 melanoma; 67% in the assay on LOX IMVI melanoma; 78.3% in the assay with SK-MEL-28 melanoma; 27.4% in the assay with SK-MEL-2 melanoma; 82.7% in the assay with EKVX NSCLC. Further, the growth with SN12C renal is 88.4%; in the assay with UO-31 renal, 68.8%; in the assay on TK-10 renal it was 84.8%; with ACHN renal it was 92.8%; in the assay with CAKI-1 renal, 66.7%; in the assay on A498 renal it was 51.9%. In addition, the growth in the assay on CCRF-CEM leukemia is 68.8%.
Take `CCNc1nc(-c2ccc(F)cc2)c(C#N)c(=O)n1C`: the growth was 56.8% in the assay with HCT-15 colon; 57.2% with HT29 colon; 37.9% in the assay on SNB-75 CNS; 60.6% in the assay with SNB-19 CNS; 65.2% in the assay with U251 CNS; 42.8% with PC-3 prostate. For the same compound, the growth in the assay on SK-MEL-5 melanoma is 57.3%; with UACC-62 melanoma, 44%; in the assay with LOX IMVI melanoma, 63.2%; in the assay with SK-MEL-28 melanoma, 77.5%; with SK-MEL-2 melanoma it was 77.8%; with EKVX NSCLC it was 29.1%. In addition, the growth in the assay with SN12C renal was 69.1%; with UO-31 renal, 41.2%; in the assay with TK-10 renal it was 34%; in the assay with ACHN renal, 52.5%; in the assay on CAKI-1 renal, 53.3%; in the assay with A498 renal, -9.07% (active). The growth was 85.9% in the assay on CCRF-CEM leukemia and 71.6% in the assay on MOLT-4 leukemia.
`CCC(CC)(N(CC(=O)O)CC(=O)O)C(CC)(CC)N(CC(=O)O)CC(=O)O`: the growth is 131% in the assay on HCT-15 colon; 89.9% in the assay with HT29 colon; 108% with SNB-75 CNS; 107% in the assay on SNB-19 CNS; 102% in the assay on U251 CNS; 85.1% with PC-3 prostate. The growth is 105% in the assay on SK-MEL-5 melanoma; 102% in the assay on UACC-62 melanoma; 98.6% in the assay with LOX IMVI melanoma; 108% with SK-MEL-28 melanoma; 112% in the assay with SK-MEL-2 melanoma; 117% with EKVX NSCLC. The growth is 94.8% in the assay with SN12C renal; 103% in the assay with UO-31 renal; 103% with TK-10 renal; 116% in the assay with ACHN renal; 98.4% with CAKI-1 renal; 126% with A498 renal. Further, the growth in the assay with CCRF-CEM leukemia was 93%.
